Measured values published in PubChem BioAssay (NCATS).
“And” between values parts separate entries of the source, which are not always exact repeats. Equal entries are not always repeated. Records with an inconclusive call do not appear. The source made the active and inactive calls. Unless noted, calls follow the shape of the dose curve; as a rule, active = well fitted inhibition curve with a large enough effect; inconclusive = small, poorly fitted or top-dose-only effect; inactive = flat fitted curve, though single readings scatter.

How the values were obtained:
[1] = Drug repurposing screens with cells derived from glioblastoma tumor samples (AID 1345199); details: GBM patient neurospheres viability, ATP luminescence, 48 h; also: % is scaled to controls: 0 for no effect and ±100 for the full control effect; nearly all actives have a fitted effect of over 40% in size
Outline: (§1)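 Four patient lines of CD133+ GBM neurospheres were screened at several concentrations; hits were retested in those lines plus three slower-growing GBM lines, using 48-hour treatment and ATP-based viability.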

[2] = test system: astro; test: as above; details: viability, ATP luminescence, 48 h; series mostly up to 45.9 µM
Outline: as §1

[3] = target: Nuclear receptor subfamily 1 group I member 2 (Rattus norvegicus) (UniProt Q9R1A7); test: qHTS assay for small molecule activators of the rat pregnane X receptor (rPXR) signaling pathway (AID 651751; call rule not given here; also: 0% is about no effect); details: rPXR reporter cells, luciferase (One-Glo), 24 h
[4] = qHTS assay for small molecule activators of the human pregnane X receptor (PXR) signaling pathway (AID 720659; call rule not given here; also: 0% is about no effect); details: DPX-2 HepG2 CYP3A4-luciferase, 24 h; series mostly up to 92.3 µM
[5] = at 45.9 µM (top of the series), tumour line B
[6] = at 45.9 µM (top of the series), tumour line D
[7] = at 46 µM (top of the series), tumour line A
[8] = at 46.1 µM (top of the series), tumour line C

Nuclear receptor subfamily 1 group I member 2 (Rattus norvegicus), sequence (Q9R1A7 whole entry, looked up): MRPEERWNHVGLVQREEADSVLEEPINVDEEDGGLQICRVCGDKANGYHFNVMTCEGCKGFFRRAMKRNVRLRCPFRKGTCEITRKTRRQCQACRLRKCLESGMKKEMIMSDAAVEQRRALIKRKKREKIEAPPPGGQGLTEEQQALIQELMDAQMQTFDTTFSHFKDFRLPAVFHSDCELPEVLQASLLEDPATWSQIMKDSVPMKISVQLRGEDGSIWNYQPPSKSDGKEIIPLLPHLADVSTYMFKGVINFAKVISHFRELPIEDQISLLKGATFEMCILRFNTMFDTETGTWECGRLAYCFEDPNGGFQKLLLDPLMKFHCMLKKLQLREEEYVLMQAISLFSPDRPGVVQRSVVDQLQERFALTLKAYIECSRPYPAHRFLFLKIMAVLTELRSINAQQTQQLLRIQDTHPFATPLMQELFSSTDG

C=C(C)C1CC=C(C)CC1 (centres undefined)
inactive: activity, negative = cell killing [1, 5] -13.3% | activity, negative = cell killing [1, 6] -4.33% | activity, negative = cell killing [1, 7] -25% | activity, negative = cell killing [1, 8] -2.45% | Potency [2] | max response [3] 7.4% and -2.46%

Cc1ccc(S(=O)(=O)O)cc1C
inactive: activity, negative = cell killing [1, 5] -6.15% | activity, negative = cell killing [1, 6] 0.633% | activity, negative = cell killing [1, 7] -2.37% | activity, negative = cell killing [1, 8] -2.17% | Potency [2] | max response [3] 0.795% | outcome [4]

Cc1ncc(C[n+]2csc(CCOP(=O)(O)O)c2C)c(N)n1
inactive: activity, negative = cell killing [1, 5] -1.8% | activity, negative = cell killing [1, 6] -1.97% | activity, negative = cell killing [1, 7] -17% | activity, negative = cell killing [1, 8] -10.8% | Potency [2]

CC(C)CN(C[C@@H](O)[C@H](Cc1ccccc1)NC(=O)O[C@@H]1CCOC1)S(=O)(=O)c1ccc(N)cc1
inactive: activity, negative = cell killing [1, 5] -6.03% | activity, negative = cell killing [1, 6] -14.3% | activity, negative = cell killing [1, 8] -3.48% | Potency [2]

CC[C@H]1OC(=O)[C@H](C)[C@@H](O[C@H]2C[C@@](C)(OC)[C@@H](O)[C@H](C)O2)C(C)[C@@H](O[C@@H]2O[C@H](C)C[C@H](N(C)C)[C@@H]2O)[C@](C)(OC)C[C@@H](C)C(=O)[C@H](C)[C@@H](O)[C@]1(C)O (some centres undefined)
inactive: activity, negative = cell killing [1, 5] -10.3% | activity, negative = cell killing [1, 6] -27.7% | activity, negative = cell killing [1, 8] 2.27% | Potency [2]

CCC(Cc1c(I)cc(I)c(O)c1I)C(=O)O (centres undefined)
inactive: activity, negative = cell killing [1, 5] -7.21% | activity, negative = cell killing [1, 6] -2.81% | activity, negative = cell killing [1, 7] -17.6% | Potency [2]

O=C(O)/C=C/C(=O)Nc1ccc(S(=O)(=O)Nc2nccs2)cc1
inactive: activity, negative = cell killing [1, 5] -4.39% | activity, negative = cell killing [1, 6] -8.87% | activity, negative = cell killing [1, 8] -5.24% | Potency [2]
